In PubChem BioAssay (NCATS):
Records with an inconclusive call do not appear. Activity calls are given as the source filed them. Calls come from the whole dose curve; as a rule, active = well fitted inhibition curve with a large enough effect; inconclusive = small, poorly fitted or top-dose-only effect; inactive = flat fitted curve, though single readings scatter.

Columns and labels:
Test in all cases: qHTS profiling for inhibitors of Plasmodium falciparum proliferation (AID 504749); note: nearly all actives have a fitted effect of over 60% in size
CP217 = conditions: P. falciparum in erythrocytes, SYBR Green DNA, 72 h; series mostly up to 28.7 µM
Procedure, shortened: (§1)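 SYBR Green fluorescence (ex 485 nm, em 535 nm) reports parasite DNA after 72 h compound exposure of infected red cells at 0.3% parasitemia, 2.5% hematocrit; signal normalized to 0.29 uM artemisinin and vehicle wells.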

CP237 = conditions: P. falciparum in erythrocytes, SYBR Green DNA, 72 h; series mostly up to 28.7 µM
Procedure, shortened: as §1

CP238 = conditions: P. falciparum in erythrocytes, SYBR Green DNA, 72 h; series mostly up to 28.7 µM
Procedure, shortened: as §1

CP247 = conditions: P. falciparum in erythrocytes, SYBR Green DNA, 72 h; series mostly up to 28.7 µM
Procedure, shortened: as §1

CP250 = conditions: P. falciparum in erythrocytes, SYBR Green DNA, 72 h; series mostly up to 12.8 µM
Procedure, shortened: as §1

CP252 = conditions: P. falciparum in erythrocytes, SYBR Green DNA, 72 h; series mostly up to 12.8 µM
Procedure, shortened: as §1

CP256 = conditions: P. falciparum in erythrocytes, SYBR Green DNA, 72 h; series mostly up to 28.7 µM
Procedure, shortened: as §1

CP260 = conditions: P. falciparum in erythrocytes, SYBR Green DNA, 72 h; series mostly up to 28.7 µM
Procedure, shortened: as §1

CP262 = conditions: P. falciparum in erythrocytes, SYBR Green DNA, 72 h; series mostly up to 28.7 µM
Procedure, shortened: as §1

CP265 = conditions: P. falciparum in erythrocytes, SYBR Green DNA, 72 h; series mostly up to 12.8 µM
Procedure, shortened: as §1

CP268 = conditions: P. falciparum in erythrocytes, SYBR Green DNA, 72 h; series mostly up to 28.7 µM
Procedure, shortened: as §1

CP269 = conditions: P. falciparum in erythrocytes, SYBR Green DNA, 72 h; series mostly up to 28.7 µM
Procedure, shortened: as §1

CP286 = conditions: P. falciparum in erythrocytes, SYBR Green DNA, 72 h; series mostly up to 28.7 µM
Procedure, shortened: as §1

CP291 = conditions: P. falciparum in erythrocytes, SYBR Green DNA, 72 h; series mostly up to 28.7 µM
Procedure, shortened: as §1

CP297 = conditions: P. falciparum in erythrocytes, SYBR Green DNA, 72 h; series mostly up to 28.7 µM
Procedure, shortened: as §1

CP305 = conditions: P. falciparum in erythrocytes, SYBR Green DNA, 72 h; series mostly up to 28.7 µM
Procedure, shortened: as §1

CP315 = conditions: P. falciparum in erythrocytes, SYBR Green DNA, 72 h; series mostly up to 28.7 µM
Procedure, shortened: as §1

CP325 = conditions: P. falciparum in erythrocytes, SYBR Green DNA, 72 h; series mostly up to 28.7 µM
Procedure, shortened: as §1

CP329 = conditions: P. falciparum in erythrocytes, SYBR Green DNA, 72 h; series mostly up to 28.7 µM
Procedure, shortened: as §1

CP335 = conditions: P. falciparum in erythrocytes, SYBR Green DNA, 72 h; series mostly up to 12.8 µM
Procedure, shortened: as §1

DIV14 = conditions: P. falciparum in erythrocytes, SYBR Green DNA, 72 h; series mostly up to 28.7 µM
Procedure, shortened: as §1

DIV17 = conditions: P. falciparum in erythrocytes, SYBR Green DNA, 72 h; series mostly up to 28.7 µM
Procedure, shortened: as §1

DIV30 = conditions: P. falciparum in erythrocytes, SYBR Green DNA, 72 h; series mostly up to 28.7 µM
Procedure, shortened: as §1

Dd2 = conditions: P. falciparum in erythrocytes, SYBR Green DNA, 72 h; series mostly up to 28.7 µM
Procedure, shortened: as §1

ECU = conditions: P. falciparum in erythrocytes, SYBR Green DNA, 72 h; series mostly up to 28.7 µM
Procedure, shortened: as §1

FAB9 = conditions: P. falciparum in erythrocytes, SYBR Green DNA, 72 h; series mostly up to 28.7 µM
Procedure, shortened: as §1

GB4 = conditions: P. falciparum in erythrocytes, SYBR Green DNA, 72 h; series mostly up to 28.7 µM
Procedure, shortened: as §1

HB3 = conditions: P. falciparum in erythrocytes, SYBR Green DNA, 72 h; series mostly up to 28.7 µM
Procedure, shortened: as §1

ICS = conditions: P. falciparum in erythrocytes, SYBR Green DNA, 72 h; series mostly up to 28.7 µM
Procedure, shortened: as §1

JCK = conditions: P. falciparum in erythrocytes, SYBR Green DNA, 72 h; series mostly up to 28.7 µM
Procedure, shortened: as §1

N140 = conditions: P. falciparum in erythrocytes, SYBR Green DNA, 72 h; series mostly up to 28.7 µM
Procedure, shortened: as §1

P93_24 = conditions: P. falciparum in erythrocytes, SYBR Green DNA, 72 h; series mostly up to 28.7 µM
Procedure, shortened: as §1

P94_40 = conditions: P. falciparum in erythrocytes, SYBR Green DNA, 72 h; series mostly up to 28.7 µM
Procedure, shortened: as §1

PAD = conditions: P. falciparum in erythrocytes, SYBR Green DNA, 72 h; series mostly up to 28.7 µM
Procedure, shortened: as §1

PC15 = conditions: P. falciparum in erythrocytes, SYBR Green DNA, 72 h; series mostly up to 28.7 µM
Procedure, shortened: as §1

PC26 = conditions: P. falciparum in erythrocytes, SYBR Green DNA, 72 h; series mostly up to 28.7 µM
Procedure, shortened: as §1

PC49 = conditions: P. falciparum in erythrocytes, SYBR Green DNA, 72 h; series mostly up to 28.7 µM
Procedure, shortened: as §1

SC27B = conditions: P. falciparum in erythrocytes, SYBR Green DNA, 72 h; series mostly up to 28.7 µM
Procedure, shortened: as §1

TAB109 = conditions: P. falciparum in erythrocytes, SYBR Green DNA, 72 h; series mostly up to 12.8 µM
Procedure, shortened: as §1

TAB113 = conditions: P. falciparum in erythrocytes, SYBR Green DNA, 72 h; series mostly up to 28.7 µM
Procedure, shortened: as §1

TAB165 = conditions: P. falciparum in erythrocytes, SYBR Green DNA, 72 h; series mostly up to 28.7 µM
Procedure, shortened: as §1

W2 = conditions: P. falciparum in erythrocytes, SYBR Green DNA, 72 h; series mostly up to 12.8 µM
Procedure, shortened: as §1

Measured: Potency

C[C@]12CC[C@H](OS(=O)(=O)O)CC1=CCC1C2CC[C@]2(C)C(=O)CC[C@@H]12 (some centres not stated)
inactive: all assays above
